Results filed as inconclusive are left out. Active and inactive are the calls of the source. Unless noted, cut-off not given; nearly all actives show AC50 up to about 26 µM.
Key:
[1] = viability loss in pontine glioma line – cell-based, SU-DIPG-XVII, MIPE5.0, CellTiter-Glo, qHTS, dose response (AID 1347060); conditions: CellTiter-Glo ATP luminescence;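 on AC50: cells exposed to compound for 48 hours before viability readout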
[2] = viability loss in pontine glioma line – cell-based, SU-DIPG-XIII, MIPE5.0, CellTiter-Glo, qHTS, dose response (AID 1347064; cut-off not given, nearly all actives have AC50 up to about 23 µM;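 on AC50: cells exposed to compound for 48 hours before the viability read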); conditions: CellTiter-Glo ATP luminescence
[3] = viability loss in pontine glioma line – cell-based, SU-DIPG-XXV, MIPE5.0, CellTiter-Glo, qHTS, dose response (AID 1347065); conditions: CellTiter-Glo ATP luminescence;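 further: cells exposed to compound for 48 hours before ATP readout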
[4] = JHH-DIPG-1 glioma cell viability, MIPE5.0 library, CellTiter-Glo luminescence, qHTS (AID 1347067); conditions: JHH-DIPG-1 glioma viability, CellTiter-Glo ATP luminescence;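 further: cells exposed to compound for 48 hours before readout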
[5] = growth inhibition of DIPG cells – cell-based, MIPE5.0 library, qHTS (AID 1347068; cut-off not given, nearly all actives have IC50 up to about 30 µM;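 on IC50: cells exposed to compound for 48 hours before viability readout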); conditions: SU-DIPG-XXV viability

Cc1[nH]cnc1CN1CCN(C(=O)N[C@@H](CC(C)C)C(=O)O)[C@@H](Cc2ccccc2)C1=O
inactive: outcome [1] | outcome [2] | outcome [3] | outcome [4] | outcome [5]

COc1ccc(N(C)c2nc(C)nc3ccccc23)cc1
active: AC50 [1] 0.00833 µM | AC50 [2] 0.00934 µM | AC50 [3] 0.0059 µM | AC50 [4] 0.0105 µM | IC50 [5] 0.0166 µM

Cc1ccc(NC(=O)c2ccc(CN3CC[C@H](N(C)C)C3)c(C(F)(F)F)c2)cc1Nc1nccc(-c2cncnc2)n1
inactive: outcome [5]
active: AC50 [1] 10.2 µM | AC50 [2] 14.4 µM | AC50 [3] 16.2 µM | AC50 [4] 11.5 µM

COC(=O)Nc1cc(Nc2cc(NC3CC3)c3ncc(C#N)n3n2)c(Cl)c(N2CCN(C)CC2)c1
active: AC50 [1] 5.25 µM | AC50 [2] 3.72 µM | AC50 [3] 2.63 µM | AC50 [4] 2.95 µM | IC50 [5] 23.5 µM

CCN1C(=O)N2Cc3cc(OC)cc(OC)c3[C@@H](C)C=C2C12CCN(Cc1cc(C)cc(C)c1)CC2
active: AC50 [1] 20.9 µM | AC50 [2] 18.6 µM | AC50 [3] 14.8 µM | AC50 [4] 18.6 µM | IC50 [5] 20.9 µM

CN1C(=O)[C@@H](NC(=O)c2n[nH]c(Cc3ccccc3)n2)COc2ccccc21
inactive: outcome [1] | outcome [2] | outcome [3] | outcome [4] | outcome [5]

COc1cc2c3c(n(CCCNCCO)c(=O)c2cc1OC)-c1cc2c(cc1C3=O)OCO2
active: AC50 [1] 0.105 µM | AC50 [2] 2.95 µM | AC50 [3] 4.68 µM | AC50 [4] 2.63 µM | IC50 [5] 9.34 µM

CN[C@@H](C)C(=O)N[C@H](C(=O)N1CCC[C@H]1C(=O)Nc1sc(-c2ncco2)nc1-c1ccccc1)C1CCCCC1
inactive: outcome [1] | outcome [2] | outcome [3] | outcome [4] | outcome [5]

CC(=O)c1cnc2ccc(-c3cc(Cl)c(O)c(Cl)c3)nc2c1NC1CCC(CN(C)C)CC1 (stereo not given)
active: AC50 [1] 0.191 µM | AC50 [2] 0.171 µM | AC50 [3] 0.121 µM | AC50 [4] 0.303 µM | IC50 [5] 0.191 µM

CCCC(CCC)C(=O)Nc1ccn([C@@H]2O[C@H](CO)[C@@H](O)C2(F)F)c(=O)n1
active: AC50 [1] 4.68 µM
inactive: outcome [2] | outcome [3] | outcome [4] | outcome [5]

OC1CCC([C@H](O)C[C@H]2c3c(F)cccc3-c3cncn32)CC1 (stereo not given in full)
inactive: outcome [1] | outcome [2] | outcome [3] | outcome [4] | outcome [5]

C=CCNC1=C2CC(C)CC(OC)C(O)C(C)/C=C(\C)C(OC(N)=O)C(OC)/C=C/C=C(\C)C(=O)NC(=CC1=O)C2=O (stereo not given)
active: AC50 [1] 0.59 µM | AC50 [2] 1.66 µM | AC50 [3] 4.68 µM | AC50 [4] 0.525 µM | IC50 [5] 3.72 µM

C=CC(=O)Nc1cc(N2CCN(CC)CC2)ccc1Nc1cc(N(C)C(=O)Nc2c(Cl)c(OC)cc(OC)c2Cl)ncn1
active: AC50 [1] 14.8 µM | AC50 [2] 14.8 µM | AC50 [3] 18.6 µM | AC50 [4] 20.9 µM
inactive: outcome [5]

CS(=O)(=O)N1CCC(NC(=O)c2[nH]ncc2NC(=O)c2c(Cl)cccc2Cl)CC1
active: AC50 [1] 3.32 µM | AC50 [2] 4.17 µM | AC50 [3] 4.17 µM | AC50 [4] 4.17 µM | IC50 [5] 4.68 µM

COc1cc(N2CCC(N3CCN(C)CC3)CC2)ccc1Nc1ncc(Cl)c(Nc2ccccc2P(C)(C)=O)n1
active: AC50 [1] 0.105 µM | AC50 [2] 0.332 µM | AC50 [3] 0.186 µM | AC50 [4] 1.18 µM | IC50 [5] 1.05 µM

COc1ccc(Cl)cc1-c1cc(=O)[nH]c(=S)n1CC(N)=O
inactive: outcome [1] | outcome [2] | outcome [3] | outcome [4] | outcome [5]

CN1C(=O)N[C@@H](Cc2c[nH]c3c(Cl)cccc23)C1=O
inactive: outcome [1] | outcome [2] | outcome [3] | outcome [4] | outcome [5]

CCNC(=O)C#Cc1ccc2c(C(=Nc3ccc(CN(C)C)cc3)c3ccccc3)c(O)[nH]c2c1
active: AC50 [1] 0.162 µM | AC50 [2] 0.574 µM | AC50 [3] 0.0723 µM | AC50 [4] 0.288 µM | IC50 [5] 0.811 µM

O=C1CC[C@H](N2Cc3c(OCc4ccc(CN5CCOCC5)cc4)cccc3C2=O)C(=O)N1
inactive: outcome [1] | outcome [2] | outcome [3] | outcome [4] | outcome [5]

COCCOc1cnc2ccn([C@H](C)c3nnc4c(F)cc(-c5cnn(C)c5)cn34)c(=O)c2c1
inactive: outcome [1] | outcome [2] | outcome [3] | outcome [4] | outcome [5]

COc1ccccc1C(=O)Nc1cc2c(cc1N1CCNC[C@H]1C)n(C)c(=O)n2C
inactive: outcome [1] | outcome [2] | outcome [3] | outcome [4] | outcome [5]

O=C(COCC(=O)N1CCN(C(c2ccccc2)c2ccccc2)CC1)Nc1ccc(Cl)cc1C(=O)O
inactive: outcome [1] | outcome [2] | outcome [3] | outcome [4] | outcome [5]
